High-throughput results deposited in PubChem by National Center for Advancing Translational Sciences (NCATS).
HT1080 IDH1KD tx – toxicity to HT-1080 IDH1 knockdown cells (counter line); HT-1080 IDH1 knockdown viability, ATP luminescence, 48 h; Potency, µM (series often up to 46.1 µM), for inactives: at the top dose activity, negative = toxicity, usual class: cytotoxic; 360,000 tested, 2% active;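 also: potency is read from the fitted curve at half-maximal effect; 0% = DMSO wells and -100% = cell-free medium wells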
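% activity derives from luminescence (CellTiter-Glo), normalised to DMSO and no-cell wells. HT-1080-IDH1KD cells, 750/well, had 48 h compound exposure at 37 °C.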
HT1080-NT tox – kills 2HG-producing HT-1080-NT fibrosarcoma cells; HT-1080-NT fibrosarcoma viability, CellTiter-Glo ATP luminescence, 48 h; Potency, µM (titrated, usually from 46.1 µM), for the others: top-dose activity, negative = less viability, hits mostly cytotoxic; 360,000 tested, 1.6% active; AID 686970;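 also: NT is the 2HG producing partner of a matched IDH1 knockdown line; potency is read from the fitted curve at half-maximal effect; 0% = DMSO-treated cells and -100% = media-only wells without cells; nearly all actives have a fitted effect of over 55% in size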
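A 48-hour cytotoxicity screen used HT-1080-NT cells plated 2 hours before compound delivery. ATP-based CellTiter-Glo luminescence measured viability, normalized to DMSO and no-cell controls.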
DT40 TDP1 CPT – growth inhibition of DT40 Tdp1-/-;hTDP1 cells with camptothecin (screen for TDP1 inhibitors); chicken DT40 Tdp1-/-;hTDP1 cells + 20 nM CPT, ATP luminescence, 48 h; Potency, µM (highest dose often 46.2 µM), for inactives: at the highest dose activity change, negative = growth inhibition, hits mostly inhibitors; 420,000 tested, 12% active; also: potency is read from the fitted curve at half-maximal effect; nearly all actives have a fitted effect of over 55% in size
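Cell growth measured by CellTiter-Glo luminescence after a minimum 48 h, 37 C compound exposure with 20 nM CPT in Tdp1-knockout DT40 cells stably expressing hTDP1, seeded 400/well; qHTS titration format.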
IL1B secr inh – inhibitors of inflammasome signaling (IL-1 beta secretion); THP-1 LPS/ATP IL-1B secretion, AlphaLISA, 16 h; stronger effect = lower value; AID 743279; 360,000 tested, 4.7% active; activity change, % at 57.5 µM; in the data active = activity change below about -50%; inconclusive = mostly about -30% to -49%
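Secreted IL-1B measured by AlphaLISA bead assay after 16 h compound exposure of THP-1 cells; compounds (final up to 57.5 uM) added 1 h before LPS (250 ng/mL) and ATP (1.25 mM) stimulation; lower signal means less secretion.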
DT40 TDP1 no CPT – qHTS for Inhibitors of human tyrosyl-DNA phosphodiesterase 1 (TDP1): qHTS in cells in absence of CPT; DT40 Tdp1-/- hTDP1 cells, no CPT, ATP luminescence, 48 h; Potency, µM (series often up to 46.2 µM), without a hit: at the highest dose activity change, negative = growth inhibition, usual class: inhibitors; 420,000 tested, 15% active; AID 686978, 2013; also: potency is read from the fitted curve at half-maximal effect; nearly all actives have a fitted effect of over 55% in size
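Seeded 400 DT40-hTDP1 cells/well (vehicle DMSO, no 20 nM CPT); pinned compounds; ≥48 hr at 37 °C; CellTiter-Glo luminescence as viability measure.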
An asterisk follows results filed as active; ? = inconclusive; . = no result given; [ ] = another dose, or the depositor's remark. Rows were chosen to be rich in hits. Some 19% of all compounds tested hit in one or more screens of this group. Unless noted, calls follow the shape of the dose curve; as a rule, active = well fitted curve in the direction sought with a large enough effect; inconclusive = small, poorly fitted or top-dose-only effect, or another doubt; inactive = no such curve, though single readings can be large; an effect the other way counts as inactive or inconclusive. Unless noted, % is scaled to controls: 0 for no effect and ±100 for the full control effect.

SMILES	HT1080 IDH1KD tx	HT1080-NT tox	DT40 TDP1 CPT	IL1B secr inh	DT40 TDP1 no CPT
COc1cccc(NC(=O)Nc2cc(Cl)ccc2C)c1	-5%	-11%	?	-76*	?
Clc1ccc2nc(-c3ccco3)c(Cc3ccccc3)n2c1	?	?	16µM*	-6	?
CCc1ccc(-c2cc(C)no2)cc1S(=O)(=O)N1CCN(c2cc(C)ccc2C)CC1	-5%	-1%	?	-9	16µM*
O=C(OCc1c(F)cccc1Cl)c1cc([N+](=O)[O-])ccc1N1CCOCC1	-24%	-15%	?	?	?
COc1cc(/C=N/Nc2nc3ccccc3[nH]2)ccc1O	6%	10%	6.5µM*	-105*	4.6µM*
CCOC(=O)c1[nH]c2ccc(OC)cc2c1NC(=O)CCN1CCCC(C)C1 (configuration not stated)	10%	4%	-23%	0	0%
O=S(=O)(c1c(F)cccc1F)N1CCCC2CCCCC21 (configuration not stated)	1%	0%	?	12	21µM*
O=C(Nc1cccc(-c2nnco2)c1)c1cccs1	20%	12%	2%	-19	-25%
CC(=O)CC(=O)Nc1ccn(-c2ccccc2)n1	14%	11%	-17%	-6	-4%
CCOc1ccc2[nH]c(=O)c(CN(CCO)C(=O)c3ccc(Br)cc3)cc2c1	-14%	-24%	?	-7	-27%
C#CC[N+](CC)(CC)CC#Cc1ccccc1	-3%	1%	?	23	18µM*
COc1ccc(Cl)cc1C(=O)NCc1ccco1	11%	8%	2%	?	-6%
CCN(C[C@H]1N[C@@](CC)(C(=O)OC)[C@H]2C(=O)N(Cc3ccccc3)C(=O)[C@@H]12)C(=O)c1ccccc1	23%	10%	?	8	?
O=C(C1CCCN(S(=O)(=O)c2ccccc2)C1)N1CCN(c2ccccc2)CC1 (configuration not stated)	-3%	0%	?	-6	?
NC(=O)C1CCN(C(=S)NCCc2ccccc2)CC1	6%	0%	5%	2	-1%
Fc1ccc(N/N=C2/CC(c3ccccc3)Oc3ccccc32)c(F)c1 (configuration not stated)	-12%	-9%	4%	-52*	3%
CCOC(=O)c1nnn(-c2nonc2N)c1-c1ccc(OCC)cc1	-9%[9.24 µM]	-8%	-4%	46	-28%
COc1ccc(N(CC(=O)NCCSc2ccccc2)S(=O)(=O)c2ccccc2)c(OC)c1	-5%	-1%	?	-29	13µM*
C=CCN(c1ccccc1)S(=O)(=O)c1cccc(C(=O)NCc2ccncc2)c1	-2%	-3%	?	-11	?
C=CCn1c(-c2ccc(N)cc2)nc2ccccc21	-3%	14%	?	-18	-22%
Cc1ccc(S(=O)(=O)NCCc2cc3ccc(C)c(C)c3[nH]c2=O)cc1	-3%	3%	?	3	18µM*
CC(/C=N/NC(=O)c1cc(C(C)C)[nH]n1)=C\c1ccccc1	-10%	-9%	?	-23	?
Cn1c(=O)cc(SCC(=O)NCc2ccc(F)cc2)c2ccccc21	?	-21%	?	-17	12µM*
O=C(Nc1cccc(S(=O)(=O)NC2=NCCC2)c1)c1cc(-c2ccco2)nc2ccccc12	-16%	-1%	-29%	35	-29%
CCCC(O)c1nc2ccccc2n1CCCOc1ccc(Cl)cc1 (configuration not stated)	.	.	3.7µM*	.	3.3µM*
